Measurements: PubChem BioAssay
The source made the active and inactive calls.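 Rule for the calls, unless noted: active = compounds lowering colon cancer cell viability after pretreatment blocking the GSK3B kinase; inactive = the rest.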

Columns and labels:
[1] = Wnt pathway potentiators raising nuclear beta-catenin – imaging, WNT3A-conditioned medium, mouse C2C12, NPC library, primary screen (AID 1117326; in the data active = nuclear beta-catenin stimulation mostly above about 4.2%, no sharp cut-off; inactive = mostly below about 10%; note: reference of the scale not given here); conditions: stronger effect = higher value
[2] = stimulators of insulin release from INS-1E, primary screen, cell-based, 5 mM glucose, NPC library (AID 1117329;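 active = compound raises insulin release from rat beta cells at 5 mM glucose, no numeric limit stated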; note: reference of the scale not given here); conditions: rat INS-1E insulin secretion, at 10 µM, stronger effect = higher value
[3] = growth inhibition of GSK3B-pretreated HCT116 cells – cell-based, CellTiter-Glo, 0.2 to 20 µM (AID 1117336); conditions: HCT116 viability after GSK3B inhibitor, at 20 µM, stronger effect = higher value
[4] = inhibition of endothelial tube formation, primary screen, imaging, VEGF stimulated, CD31 staining, tube area, NPC library (AID 1117340;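 active = compound that reduces growth-factor-driven endothelial tube area in a mixed cell culture, no cutoff stated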); conditions: VEGF-stimulated ADSC/ECFC co-culture, at 10 µM, stronger effect = higher value
[5] = GLP1 release stimulators, primary, NCI-H716, NPC library (AID 1117341;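 active = compound raises GLP1 secretion from the human gut endocrine cells, with no numeric limit stated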; note: reference of the scale not given here); conditions: NCI-H716 cells, at 10 µM, stronger effect = higher value
[6] = HCT116 colon cancer cell growth inhibition, primary screen, CellTiter-Glo luminescence, NPC library (AID 1117342;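 active = compounds that lower survival of HCT116 colon cancer cells in the luminescence readout, no numeric limit stated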); conditions: at 20 µM (top of the series)
[7] = reduced SW480 viability measured with CellTiter-Glo, NPC library, primary (AID 1117343;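 active = compounds that lower viability of the colon cancer cells in the luminescence readout, with no numeric limit stated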); conditions: CellTiter-Glo luminescence; at 20 µM (top of the series)
[8] = NPC library primary testing for decreased DLD-1 cell viability via CellTiter-Glo (AID 1117346;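 active = compounds that lower survival of DLD-1 colon cancer cells in the luminescence readout, no cutoff given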); conditions: DLD-1 viability, CellTiter-Glo luminescence; at 20 µM (top of the series)

Compound | nuclear beta-catenin stimulation ([1]; at 10 µM) | nuclear beta-catenin stimulation ([1]; stimulation, at 2 µM) [%] | insulin secretion stimulation [2] | viability decrease [3] | tube area decrease [4] | GLP1 secretion stimulation [5] | inhibition of viability [6] | viability decrease (inhibition) [7] | viability decrease (inhibition) [8]
CCCCNC(C)(C)[P+](=O)O | -0.8% (inactive) | -0.8 | -2.5% (inactive) | -0.6% (inactive) | -26.4% (inactive) | -3.9% (inactive) | -4.7% (inactive) | 1.4% (inactive) | -4.2% (inactive)
CNC(=O)NC(O)C(Cl)(Cl)Cl (stereo not given) | -0.4% (inactive) | -0.2 | -1% (inactive) | -2.1% (inactive) | -28.9% (inactive) | 3.1% (inactive) | -4.4% (inactive) | 19.7% (inactive) | -1.55% (inactive)
Oc1c(Br)cc(Br)cc1Br | -0.6% (inactive) | -0.3 | -0.4% (inactive) | -83.3% (inactive) | 10% (inactive) | -3.7% (inactive) | -18% (inactive) | 32.1% (inactive) | 37.1% (inactive)
NCCS[As](SCCN)c1ccc(Nc2nc(N)nc(N)n2)cc1 | -1.4% (inactive) | -0.4 | 0.6% (inactive) | -8.2% (inactive) | 21.9% (inactive) | -3.3% (inactive) | 0.1% (inactive) | -3.2% (inactive) | -34.2% (inactive)
COP(=S)(OC)Oc1ccc(S(N)(=O)=O)cc1 | 0.4% (inactive) | 1.1 | -1.7% (inactive) | -4.35% (inactive) | -30.3% (inactive) | 1.6% (inactive) | -18.1% (inactive) | 4.3% (inactive) | -0.7% (inactive)
O=C1OC(c2ccc(O)c(S(=O)(=O)O)c2)(c2ccc(O)c(S(=O)(=O)O)c2)c2c(Br)c(Br)c(Br)c(Br)c21 | 3.3% (inactive) | 4.7 | 0.75% (inactive) | 22.6% (inactive) | -6.3% (inactive) | 6.8% (inactive) | -59% (inactive) | 84.5% (active) | -56.3% (inactive)
CNC(C)Cc1ccccc1OC (stereo not given) | -0.4% (inactive) | 1.2 | 7.2% (inactive) | -1.3% (inactive) | -13.1% (inactive) | 0.2% (inactive) | 9.4% (inactive) | 41.8% (inactive) | 43.1% (inactive)
CC1=C(C(=O)O)N2C(=O)[C@@H](N)[C@H]2SC1 | -0.8% (inactive) | 0.3 | 0.4% (inactive) | 9.7% (inactive) | -6.3% (inactive) | 4.2% (inactive) | 13.3% (inactive) | 33.8% (inactive) | 21.2% (inactive)
C#CCOC(C(=O)OCCN(C)C)(c1ccccc1)c1ccccc1 | 2.7% (inactive) | 0.9 | 28.7% (active) | -8.15% (inactive) | 36.7% (inactive) | 5.3% (inactive) | -6.2% (inactive) | 17.1% (inactive) | -1.8% (inactive)
C[C@]12CC[C@H]3[C@@H](CC[C@@]45O[C@H]4C(O)=C(C#N)C[C@]35C)[C@H]1CC[C@H]2O | 1.5% (inactive) | 1.1 | -0.7% (inactive) | -177% (inactive) | 28.3% (inactive) | -1.5% (inactive) | 11.5% (inactive) | 5.1% (inactive) | -16.6% (inactive)
Nc1ccccc1C(=O)OCC(O)CO (stereo not given) | 3.1% (inactive) | 3.4 | -1.4% (inactive) | -40% (inactive) | 21.1% (inactive) | -1.2% (inactive) | -0.1% (inactive) | -4.5% (inactive) | -4.9% (inactive)
O=[N+]([O-])c1cc(I)c(O)c(I)c1 | 18.4% (inactive) | 0.7 | 5.5% (inactive) | 95% (active) | 106% (active) | -1% (inactive) | 93% (active) | 101% (active) | 98.8% (active)
CCC(=O)O[C@@H]1C=C2CCC3C(CCC4(C)C3CC[C@@H]4OC(=O)CC)C2CC1 (stereo not given in full) | -0.9% (inactive) | 1.3 | 4.8% (inactive) | 7.6% (inactive) | -11.8% (inactive) | -4.4% (inactive) | 21.4% (inactive) | 13.2% (inactive) | 9.9% (inactive)
C[C@]12CCC(=O)C=C1C=C[C@@H]1[C@H]2CC[C@@]2(C)[C@@H]1CC[C@@]2(O)CCC(=O)O | -1.1% (inactive) | 0 | -2.4% (inactive) | -15.4% (inactive) | 2% (inactive) | 0.9% (inactive) | 3.7% (inactive) | -2% (inactive) | -7.2% (inactive)
C[C@]12C[C@@H]3S[C@H]3C[C@@H]1CC[C@H]1[C@H]3CC[C@@H](O)[C@@]3(C)CC[C@@H]12 | -1% (inactive) | -0.5 | 2.4% (inactive) | -16.6% (inactive) | 10.4% (inactive) | -4.2% (inactive) | 18.8% (inactive) | 17.2% (inactive) | -13.3% (inactive)
